Screens: PubChem BioAssay, several laboratories
KKLEB cytotox – cytotoxicity in KKLEB CF airway cells, primary screen, cytotoxicity control for CF NF-kB inhibitor project, cell-based, uHTS, fluorescence assay plates; KKLEB CF airway cells viability, ATPlite luminescence, overnight; stronger effect = lower value; cells stimulated with P. aeruginosa culture filtrate; activity change (cytotoxicity), % at 5 µM; 0.36% of 360,000 active; AID 602141, 2011;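 active = corrected activity change at or below -50% at 5 µM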
LGR2 inh – inhibitors of bursicon-induced LGR2 CRE-luciferase signal, primary screen, cell-based, HEK293, CRE-luciferase reporter, bursicon stimulation. 0.35% of 380,000 active. inhibition, % at 9.99 µM. Drosophila bursicon receptor LGR2 (rickets). AID 720647, 2013. bursicon-stimulated, 4 h;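 active = drop in luminescence signal, shown as inhibition above about 50% in the replicate tests, limit read from the data, passing the limit was not always enough; inconclusive = probably only some replicates passing the limit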;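 also: agonist challenge used bursicon conditioned medium at about half maximal strength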
Shn3 3UTR inh – reduction of Shn3 3'UTR firefly luciferase signal, primary screen, Schnurri-3 inhibitor project, cell-based, Clone20 osteoblasts, set 2; Clone20 osteoblast Shn3 3'UTR firefly luciferase, 24 h; inhibition, % at 12.5 µM; 0.52% of 360,000 active;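 active = mean inhibition of at least 75% with every replicate also reaching 75%; inconclusive = mean inhibition at least 75% but some replicate below; inactive = mean inhibition below 75%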;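 also: 0% = median of neutral control wells and 100% = pilot-screen positive control compound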
PAX8 reporter – inhibitors of PAX8-driven TPO luciferase reporter, primary screen, RMG-I cells, single concentration; inhibition, % at 12.6 µM; SteadyGlo, 24 h; 1.2% of 360,000 active; AID 652154, 2013;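 active = mean replicate inhibition at least 60% with every replicate also reaching 60%; inconclusive = only one of the two criteria is met; inactive = mean below 60% and not all replicates reaching 60%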;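 also: luciferase light reporting Pax8 driven TPO promoter activity; plate controls were median of neutral control wells for no effect and mitoxantrone controls for full effect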
CF NFkB block – inhibitors of PAF-induced NF-kB signaling, primary screen, cell-based, GFP fluorescence, uHTS. KKLEB NF-kB-GFP reporter, GFP fluorescence overnight. inhibition, % at 5 µM. 0.86% of 360,000 active;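 active = at least 50% inhibition at 5 µM, scaled per plate between neutral and stimulator controls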;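 also: PAF is a Pseudomonas aeruginosa culture filtrate used as stimulus; plate controls were PAF-stimulated DMSO wells for no effect and unstimulated DMSO wells for full effect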
EWS-Fli block – EWS/Fli-driven NR0B1 reporter inhibitors, primary screen, A673 cells, NR0B1 luciferase, luminescence, MLPCN library; viability-normalised; inhibition, % at 12.6 µM; 0.67% of 350,000 active; AID 651661, 2012;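 active = mean inhibition of at least 50% after viability correction, with every replicate also passing that limit; inconclusive = mean reaches 50% but only one of two replicates passes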;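 also: firefly luciferase signal divided by Alamar Blue viability fluorescence both relative to DMSO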
An asterisk follows results filed as active; ? = inconclusive; . = not tested or not shown. Most compounds without a hit are left out; they make up all but 2% or so of the library.

SMILES	KKLEB cytotox	LGR2 inh	Shn3 3UTR inh	PAX8 reporter	CF NFkB block	EWS-Fli block
COc1ccc(CNC(=O)C(c2ccc(C)cc2)N(Cc2cccs2)C(=O)c2ccc3c(c2)OCCO3)cc1 (centres undefined)	-94*	.	89*	.	100*	.
CC(C)C#Cc1cnc2c(c1)C(=O)N([C@@H](C)CO)C[C@@H](C)[C@@H](CN(C)C(=O)Nc1cc(F)ccc1F)O2	.	-13	.	.	.	-1
O=C(Nc1cccc(Cl)c1)Nc1nnc(CSCCOc2ccc(Cl)cc2)s1	-26	15	67	107*	44	.
CCC(=O)N(C)C[C@@H]1Oc2cc(C#CC3CCCCC3)ccc2S(=O)(=O)N([C@H](C)CO)C[C@@H]1C	.	3	.	-12	.	0
COc1ccc2c3c([nH]c2c1)[C@H](CO)N(C(=O)c1ccc(F)cc1)CC31CN(S(=O)(=O)c2cccs2)C1	.	-7	.	.	.	4
Cc1ccc(S(=O)(=O)Nc2ccc3c(c2)CC(=O)N([C@@H](C)CO)C[C@@H](C)[C@@H](CN(C)C(=O)Nc2ccc(F)cc2)O3)cc1	.	-3	.	6	.	7
Cc1noc(C)c1COc1ccccc1C(=O)N1CCN(c2cccc(C(F)(F)F)c2)CC1	-19	5	11	22	28	64*
CCOC(=O)C(=Cc1ccc(Br)cc1)C(=O)OCC	-31	19	-10	17	52*	?
C[C@H](CO)N1C[C@H](C)[C@H](CN(C)S(=O)(=O)c2ccccc2)Oc2ccc(NS(=O)(=O)c3ccccc3)cc2C1=O	.	1	.	-14	.	-2
CC(=O)Nc1ccc(S(=O)(=O)N2CCN(c3cc4c(cc3[N+](=O)[O-])n(C)c(=O)n4C)CC2)cc1	11	-2	23	.	-28	.
Cc1ccc(S(=O)(=O)Nc2ccnc3ccccc23)cc1	-19	.	4	2	9	.
C[C@@H]1CN([C@@H](C)CO)C(=O)Cc2cc(NC(=O)Nc3ccc(C(F)(F)F)cc3)ccc2O[C@H]1CN(C)C(=O)NC1CCCCC1	.	13	.	80*	.	39
CCC(=O)N1CC2(CCN(C(=O)Nc3c(C)noc3C)CC2)c2c([nH]c3cc(OC)ccc23)[C@@H]1CO	.	1	.	.	.	11
COc1cc([C@@H]2c3cc4c(cc3[C@@H](O[C@@H]3O[C@@H]5CO[C@@H](C)O[C@H]5[C@H](O)[C@H]3O)[C@H]3COC(=O)[C@H]23)OCO4)cc(OC)c1O	-2	25	81	28	5	54*
C[C@@H]1CCCCO[C@@H](CN(C)Cc2ccc(C(F)(F)F)cc2)[C@H](C)CN([C@H](C)CO)C(=O)c2cc(NC(=O)Cc3ccccc3)ccc2O1	.	2	.	91*	.	14
O=C(Cn1ncc(Cl)c(Cl)c1=O)c1ccc(Cl)cc1	-3	.	70	33	48	.
C[C@@H]1CCCCO[C@H](CN(C)Cc2ccccc2)[C@@H](C)CN([C@@H](C)CO)C(=O)c2cc(NC(=O)Nc3ccc(C(F)(F)F)cc3)ccc2O1	.	3	.	119*	.	?
CC(=O)[C@@]1(O)CC[C@H]2[C@@H]3C[C@H](C)C4=CC(=O)C=C[C@]4(C)[C@@]3(F)[C@@H](O)C[C@@]21C	25	3	10	20	72*	0
COc1cc(C(=O)OCC(=O)Nc2sccc2C(N)=O)cc(OC)c1OC	-21	-6	12	9	16	61*
CS(=O)(=O)N1[C@H](C#N)[C@H](c2ccccc2-c2ccc(F)cc2)[C@H]1CO	.	-1	.	1	.	-6
COc1ccc(/C=C/c2cc(-c3ccc(C)cc3)o[n+]2C)cc1	-62*	46	83*	.	56*	.
CC1Cc2cc(S(=O)(=O)N3CCC(C(=O)N(C)Cc4ccco4)CC3)ccc2N1C(=O)C1CCC1 (centres undefined)	-4	-22	27	61*	10	.
CCS(=O)(=O)N1CCCCN2[C@H](CO)[C@H](c3ccc(-c4ccccc4)cc3)[C@@H]2C1	.	6	.	11	.	2
C[C@H]1CN([C@@H](C)CO)C(=O)Cc2cc(NC(=O)NC3CCCCC3)ccc2O[C@H]1CN(C)Cc1ccc(-c2ccccc2)cc1	.	19	.	103*	.	10
C[C@@H]1CCCCO[C@@H](CN(C)Cc2ccc(Cl)c(Cl)c2)[C@H](C)CN([C@H](C)CO)C(=O)c2cc(NC(=O)Nc3ccccc3)ccc2O1	.	20	.	90*	.	5
O=C(NCc1ccccc1)C1Cc2c(-c3ccc(Cl)cc3)ccnc2O1 (centres undefined)	-28	-2	5	23	35	60*
COc1ccc(CNC(=O)C[C@H]2CC[C@H](NC(=O)c3cccc(F)c3)[C@@H](CO)O2)cc1	.	-1	.	-4	.	-3
CCc1sc(N2[C@@H](C#N)[C@@H](c3ccccc3-c3cccc(C)c3)[C@@H]2CO)nc1C	.	8	.	-13	.	-1
Cc1ccc(-c2nc3ncccc3o2)cc1NC(=O)c1sc2ccccc2c1Cl	-1	-1	85*	.	-2	7
C[C@@H]1CN([C@H](C)CO)C(=O)c2cc(NS(=O)(=O)c3ccc(F)cc3)ccc2O[C@@H](C)CCCCO[C@H]1CN(C)Cc1ccc(Cl)c(Cl)c1	.	35	.	69*	.	20
